Reference: PMC6212833
In all, about 2,000 compounds went through this assay and about 15 (0.8%) showed an effect of 50% or more. The entries come from a sample that favours strong results as a whole. Where a SMILES comes first, the peptide text is derived from it. [ ]: non-standard residue; d: D form. pGlu = O=C1CC[C@@H](C(=O)O)N1; Thz = O=C(O)[C@@H]1CSCN1

Tested on: Balamuthia mandrillaris (ATCC PRA-291) trophozoites, axenic culture
Experiment: primary screen, percent inhibition; higher = more effect of the substance;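 note: 0% = vehicle wells and 100% = lysate wells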
Details: 20 µM
In short: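 Trophozoites (3,000/well) in axenic medium exposed to library drugs at 20 µM in 0.2% DMSO for 72 h; viability by CellTiter Glo luminescence at 2, 4 and 8 h. Controls: vehicle and freeze-thaw amoeba lysate; B-score corrects row, column and edge effects.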

Structure (SMILES)	% Inhibition
CCCCCCCCCCCCCCCC[N+](C)(C)C	56.1%
O=C(O)CCCCC1CCSS1 (centres unmarked)	21.9%
CCCCC(=O)N(Cc1ccc(-c2ccccc2-c2nn[nH]n2)cc1)[C@H](C(=O)O)C(C)C	21.1%
CC(=O)OCC(COC(C)=O)OC(C)=O	-1.82%
Cc1ccc(S(=O)(=O)NC(=O)NN2CC3CCCC3C2)cc1 (centres unmarked)	10.2%
OCCN1CCN(CCCN2c3ccccc3Sc3ccc(Cl)cc32)CC1	33.5%
O=c1[nH]c(=O)n([C@H]2C[C@H](O)[C@@H](CO)O2)cc1F	4.91%
C=CCCCCCCCCC(=O)O [735790-L3]	30.5%
O=C1CC[C@@H](C(=O)N2CSC[C@H]2C(=O)O)N1 ([pGlu]-[Thz]-OH)	16.6%
O=C(O)CCCCC(=O)O	25.4%
CCCc1nc(C(C)(C)O)c(C(=O)O)n1Cc1ccc(-c2ccccc2-c2nn[nH]n2)cc1	21.5%
Cc1nccn1CC1CCc2c(c3ccccc3n2C)C1=O (centres unmarked)	16.2%
CC(=O)OCC(=O)[C@@]1(O)CCC2C3CCC4=CC(=O)CC[C@]4(C)C3[C@@H](O)C[C@@]21C (some centres unmarked)	33.3%
CC1=C(CC(=O)O)c2cc(F)ccc2/C1=C\c1ccc(S(C)(=O)=O)cc1	12.2%
C[C@H](CCC(=O)O)[C@H]1CCC2C3C(=O)CC4CC(=O)CC[C@]4(C)C3CC(=O)[C@@]21C (some centres unmarked)	17.3%
C[C@@H]1CC[C@H]2[C@@H](C)C(=O)O[C@@H]3O[C@@]4(C)CC[C@@H]1[C@]32OO4	54.5%
CCCCC1=NC2(CCCC2)C(=O)N1Cc1ccc(-c2ccccc2-c2nn[nH]n2)cc1	14.7%
O=C(O)C1=C(CSc2nnnn2CS(=O)(=O)O)CS[C@@H]2C(NC(=O)[C@H](O)c3ccccc3)C(=O)N12 (some centres unmarked)	15.1%
CC(CCc1ccc(O)cc1)NCC(O)c1ccc(O)cc1 (centres unmarked)	-1.52%
Nc1c(Br)cc(Br)cc1CNC1CCC(O)CC1 (centres unmarked)	20.4%
OC(CNCC(O)C1CCc2cc(F)ccc2O1)C1CCc2cc(F)ccc2O1 (centres unmarked)	6.6%
Cc1c(NC(C)C)c(=O)n(-c2ccccc2)n1C	-7.04%
CCC(=O)OCC(=O)C1(OC(=O)CC)C(C)CC2C3CCC4=CC(=O)C=CC4(C)C3(Cl)C(O)CC21C (centres unmarked)	22.7%
CN(C)c1ccc2nc3ccc(=[N+](C)C)cc-3sc2c1	35.9%
C[C@@H](O)[C@H]1C(=O)N2C(C(=O)O)=C(S[C@@H]3CN[C@H](C(=O)Nc4cccc(C(=O)O)c4)C3)[C@H](C)[C@H]12	10.5%

Structure (SMILES)	% Inhibition
CC(C)C[C@H](NC(=O)[C@@H](Cc1c[nH]c2ccccc12)NC(=O)[C@H](Cc1ccc(O)cc1)NC(=O)[C@H](CO)NC(=O)[C@H](Cc1c[nH]c2ccccc12)NC(=O)[C@H](Cc1c[nH]cn1)NC(=O)[C@@H]1CCC(=O)N1)C(=O)N[C@@H](CCCN=C(N)N)C(=O)N1CCC[C@H]1C(=O)NCC(N)=O	9.31%
Clc1ccc(C(Cn2ccnc2)OCc2ccsc2Cl)c(Cl)c1 (centres unmarked) [735884-L3]	5.23%
O=C(O)CCCc1ccc(N(CCCl)CCCl)cc1	-32.3%
CN1C(C(=O)Nc2ccccn2)=C(O)c2ccccc2S1(=O)=O	6.97%
O=C(O)[C@H](CC(=O)N1C[C@H]2CCCC[C@H]2C1)Cc1ccccc1	22.1%
CC[C@@H](C(=O)[C@@H](C)[C@@H](O)[C@H](C)[C@@H]1O[C@@H]([C@@H](CC)C(=O)O)CC[C@@H]1C)[C@H]1OC2(C=C[C@@H](O)[C@]3(CC[C@@](C)([C@H]4CC[C@](O)(CC)[C@H](C)O4)O3)O2)[C@H](C)C[C@@H]1C (some centres unmarked)	19.1%
CO[C@H]1O[C@@H]2O[C@@]3(C)CC[C@H]4[C@H](C)CC[C@@H]([C@H]1C)[C@@]24OO3	48.7%
O=C(NCCCN1CCOCC1)c1ccc(Cl)cc1	17.5%
CCOC(=O)c1ncn2c1CN(C)C(=O)c1cc(F)ccc1-2	7.85%
OC[C@H]1O[C@@](CO)(OC[C@@]2(O)O[C@H](CO)[C@@H](O)[C@@H]2O)[C@@H](O)[C@@H]1O	26.1%
OC[C@H]1O[C@H](O[C@H]2[C@H](O)[C@@H](O)[C@H](O)O[C@@H]2CO)[C@H](O)[C@@H](O)[C@@H]1O	17.5%
C=CCC1(C(C)CCC)C(=O)NC(=O)NC1=O (centres unmarked)	11.2%
C[C@@H]1CC[C@H]2[C@@H](C)C(O)O[C@@H]3O[C@@]4(C)CC[C@@H]1[C@]32OO4 (some centres unmarked)	56.5%
COc1ccc(OC)c(C(O)C(C)N)c1 (centres unmarked)	16.7%
C1N2CN3CN1CN(C2)C3	25.9%
CCC1(CC)C(=O)C=CNC1=O	27.7%
C=Cc1c(C)c2cc3[nH]c(cc4nc(cc5nc(cc1[nH]2)C(C)=C5CCC(=O)O)C(CCC(=O)O)=C4C)c(C)c3C=C	5.79%
CC[C@]1(O)C[C@H]2CN(CCc3c([nH]c4ccccc34)[C@@](C(=O)OC)(c3cc4c(cc3OC)N(C=O)[C@H]3[C@@](O)(C(=O)OC)[C@H](OC(C)=O)[C@]5(CC)C=CCN6CC[C@]43[C@@H]65)C2)C1	9.62%
CCCCC(F)(F)[C@@]1(O)CC[C@H]2[C@@H](CC(=O)[C@@H]2CCCCCCC(=O)O)O1	20.6%
Nc1c2c(nc3ccccc13)CCCC2	30.5%
C[C@H]1[C@H](OC(=O)CCC(=O)O)O[C@@H]2O[C@@]3(C)CC[C@H]4[C@H](C)CC[C@@H]1[C@@]24OO3	56.1%
N=C(N)N	14.8%
CCCCc1oc2ccccc2c1C(=O)c1cc(I)c(OCCN(CC)CC)c(I)c1	14.9%
C[C@H]1[C@@H](OC(=O)CCC(=O)O)O[C@@H]2O[C@]3(C)CC[C@H]4[C@H](C)CC[C@@H]1[C@@]24OO3	52.3%
O=c1c2ccccc2[se]n1-c1ccccc1	19.3%
